TEAD-YAP inh: TEAD-YAP interaction inhibition. HEK-TIYL cells, TEAD-Gal4/YAP UAS-luciferase luminescence. inhibition, % at 9.12 µM. 1.4% of 640,000 active. AID 1259422; in the data active = inhibition above about 32%
GPR151 ag: activators of human GPR151; 1% of 650,000 active; PathHunter beta-arrestin GPR151 cells, luminescence; activation, % at 11.2 µM; AID 1508602; in the data active = activation above about 4.9%
Target sequence (Q8TDV0 whole entry, looked up): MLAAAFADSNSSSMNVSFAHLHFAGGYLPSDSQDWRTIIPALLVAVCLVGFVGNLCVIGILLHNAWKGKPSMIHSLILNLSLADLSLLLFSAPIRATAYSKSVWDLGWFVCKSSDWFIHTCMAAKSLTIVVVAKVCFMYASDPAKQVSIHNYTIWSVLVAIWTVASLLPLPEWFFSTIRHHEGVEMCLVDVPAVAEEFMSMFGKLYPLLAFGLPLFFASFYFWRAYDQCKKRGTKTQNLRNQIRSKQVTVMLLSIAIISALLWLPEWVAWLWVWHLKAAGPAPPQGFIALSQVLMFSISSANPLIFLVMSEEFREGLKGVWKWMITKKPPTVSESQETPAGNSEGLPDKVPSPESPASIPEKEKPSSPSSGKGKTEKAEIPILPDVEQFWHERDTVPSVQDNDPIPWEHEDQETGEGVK
MITF primary: blocks human microphthalmia-associated transcription factor; AID 1259374; O75030; AlphaScreen MITF homodimerization, bead proximity signal; 0.91% of 650,000 active; inhibition, % at 2.6 µM; in the data active = inhibition above about 50%
FBW7 activator: human FBW7 E3 ligase activation, primary screen | Q969H0 | AlphaScreen FBW7–phospho-cyclin E peptide binding, activator screen | normalized activity (activation), % at 26.1 µM | 0.13% of 650,000 active | AID 1259310; in the data active = normalized activity above about 1.9%;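 note: purified mutant Fbw7 with reduced substrate affinity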
GPR151 confirm: human GPR151 activation, confirmation screen; activation, % at 11.2 µM; GPR151 PathHunter beta-arrestin cells, luminescence, 90 min; % of EA-reagent control over plate median; shares compounds with GPR151 ag; 6,700 tested, under 10 active; AID 1508609;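 active = mean percent activation across replicates above the confirmation screen cutoff of 4.91%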
GPR119 ag: GPR119 activation, counter-screen for GPR151 activators. shares compounds with GPR151 ag. activation, % at 11.2 µM. 0.3% of 6,700 active. GPR119 PathHunter beta-arrestin cells, luminescence, 90 min; 0 = compound-well median, 100 = enzyme-acceptor control;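 active = mean percent activation in the counterscreen above 29.09%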;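 note: counterscreen on off-target GPR119 to flag nonselective hits from the GPR151 activator screen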
Hits are given with their value; – = inactive; · = not tested or not shown; ! = not confirmed by another sample. Compounds with a hit are over-represented: about 3.4% of the library has one in this group of screens.

SMILES	TEAD-YAP inh	GPR151 ag	MITF primary	FBW7 activator	GPR151 confirm	GPR119 ag
COc1ccc(-c2cc(C(=O)NCC(C)C)on2)cc1OC	–	7.8	–	–	–	–
CCCCOC(=O)c1ccc(N/C=C(/C#N)C(=O)OCC)cc1	–	–	–	–	·	·
COCC(=O)Nc1nc2ccc(OC)cc2s1	–	8.6	–	–	–	–
CCCCCC(=O)N1c2ccccc2NC2=C(C(=O)CC(C)(C)C2)C1c1cccc(OC)c1 (stereo unspecified)	–	–	–	–	·	·
CC1CC(OC(=O)C(O)c2ccccc2)CC(C)(C)C1 (stereo unspecified)	–	6.6	–	–	–	–
CCCCOc1ccc(N2C(=O)C3C4c5ccccc5C(C)(c5ccccc54)C3C2=O)cc1 (stereo unspecified)	–	–	–	–	·	·
CCOc1ccccc1OCCCN1CCNCC1	–	–	–	–	·	·
COc1ccc(CCN2CCC(NCC3CC3)CC2)cc1	–	–	–	–	·	·
Cc1sc2c(c1C)C(=O)NC(c1cn(Cc3ccccc3)c3ccccc13)N2 (stereo unspecified)	–	6.1	–	–	–	–
CC(=O)Nc1ccc(NC(=O)c2oc3cc(C)c(C)cc3c2C)cc1	–	23	–	–	–	–
O=c1cc(Cc2ccccc2)nc2c(-c3ccccc3)c[nH]n12	–	7.4	–	–	–	–
Cc1ccccc1NC(=O)Nc1nnc(N2CCCC2)s1	–	–	–	–	·	·
COc1ccc(OC)c(-c2cc(C(=O)N/N=C/c3c(C)nn(-c4ccccc4)c3C)[nH]n2)c1	–	5.2	–	–	–	–
O=C(N/N=C/c1ccncc1)c1cc(Br)ccc1OCc1ccccc1	–	5.1	–	–	–	–
Cc1ccc(CNC(=O)CC(C)S(=O)(=O)c2cc3c(cc2C)NC(=O)CO3)cc1 (stereo unspecified)	–	5.3	–	–	–	–
CCOC(=O)c1c(NC(=O)CSc2nnc(CNC(=O)c3cccc(OC)c3)n2-c2cccc(C)c2C)sc2c1CCCC2	–	–	–	–	·	·
COc1ccc(NC(=O)COc2ccc(-c3ccccc3)cc2)c([N+](=O)[O-])c1	–	–	–	–	·	·
CN(Cc1ccccc1)c1[nH]c(=O)n(C)c(=O)c1Cc1ccc(F)cc1F	–	–	–	–	·	·
O=C(O)c1ccc(N2C(=O)/C(=C\c3ccco3)SC2=S)cc1O	–	–	–	–	·	·
Cc1cc(OC(C)C(=O)N(Cc2ccco2)C2CCS(=O)(=O)C2)ccc1Cl (stereo unspecified)	–	–	–	–	·	·
COc1cc(Br)cc(/C=N\NC(=O)c2ccc(Br)cc2)c1O	–	–	–	–	·	·
C/C(=N\N1CCOCC1)c1c(C(F)(F)F)[nH]n(-c2nc3ccccc3s2)c1=O	–	–	–	–	·	·
Nc1ncnc(Nc2ccc(Nc3ccccc3)cc2)c1[N+](=O)[O-]	–	8.7	–	–	–	–
COc1cc(C2C(=O)N(C3CCC(C)CC3)CC(=O)N2Cc2ccccc2)ccc1OC(C)C (stereo unspecified)	–	–	–	–	·	·
CCCC1(C)N=C(c2ccc(CC)cc2)CC(c2cc(Br)ccc2O)N1 (stereo unspecified)	–	11	–	–	–	–
SMILES	TEAD-YAP inh	GPR151 ag	MITF primary	FBW7 activator	GPR151 confirm	GPR119 ag
Brc1ccc(C2=Nn3c(nnc3-c3ccccc3)SC2)cc1	–	–	–	–	·	·
O=C(NCc1cccc(C(F)(F)F)c1)c1ccc2nc(NC3CCC(O)CC3)sc2c1 (stereo unspecified)	–	–	–	–	·	·
Nc1cc2c(cc1[N+](=O)[O-])OCCO2	–	–	–	–	·	·
O=c1[nH]nc(-c2ccccc2)c2c1-n1nnnc1NC2c1ccccc1 (stereo unspecified)	–	–	–	–	·	·
Nc1ccc(Oc2ccc(Br)cc2)cc1	–	11	–	–	–	–
CCOC(=O)c1c(NC(=O)CSc2nnc(CNC(=O)c3cc(OC)cc(OC)c3)n2C2CCCCC2)sc2c1CCCC2	–	–	–	–	·	·
CCCS(=O)(=O)N1CCN(CC2CC=CCC2)CC1 (stereo unspecified)	–	–	–	–	·	·
O=C(Nc1ccccc1OC(F)F)c1ccc(F)cc1	–	–	–	–	·	·
COc1ccc(-c2oc3c(CC=C(C)C)c(O[C@@H]4O[C@H](CO)[C@@H](O)[C@H](O)[C@H]4O)cc(O)c3c(=O)c2O[C@@H]2O[C@@H](C)[C@H](O)[C@@H](O)[C@H]2O)cc1	–	6.8!	–	–	–	–
COc1cc(/C=N/O)cc(Cl)c1OC	–	–	–	–	·	·
CCOCCCNC(=O)C(NC(=O)c1ccc(=O)[nH]c1)c1ccccc1 (stereo unspecified)	–	5.0	–	–	–	–
COc1ccc2c(c1)c(CC(=O)Nc1nnc(C)o1)c(C)n2C(=O)c1ccc(Cl)cc1	–	5.7	–	–	–	–
COc1cc(/C=N/O)cc(Cl)c1OS(=O)(=O)c1ccc(C)cc1	–	4.9	–	–	–	–
Cc1ccccc1C(=O)N/N=C/c1ccc(OCC(=O)N2CCCCC2)cc1	–	6.7	–	–	–	–
O=C(CC[C@H]1CN(Cc2ccncc2)CC[C@H]1N1CCOCC1)Nc1ccc(Cl)cc1	–	–	–	–	·	·
COc1cc(C2C(C#N)=C(N)OC3=C2C(=O)CC(C)(C)C3)ccc1OC(C)=O (stereo unspecified)	–	5.3	–	–	–	–
CC(=O)N1CCc2c(sc(NC(=O)c3ccccc3Cl)c2C#N)C1	–	–	–	–	·	·
Oc1ccc(Cl)c2cccnc12	–	–	–	–	·	·
O=C(CN1C(=O)C2(SCC(=O)N2c2ccc(F)c(F)c2)c2ccccc21)NCCc1ccccc1 (stereo unspecified)	–	5.4	–	–	–	–
CCOC(=O)c1nn(-c2ccc(Cl)cc2)c(=O)c2c(NC(=O)c3ccco3)scc12	–	–	–	–	·	·
CSc1ccc2nc(NC(=O)c3ccccc3C)sc2c1	–	–	–	–	·	·
CCCOc1ccc(N2C(=O)CC(NCC34CC5CC(CC(C5)C3)C4)C2=O)cc1 (stereo unspecified)	–	5.2	–	–	–	–
Cc1cc2nnc(SCC(=O)Nc3sc4c(c3C#N)CCC(C)C4)n2c2ccccc12 (stereo unspecified)	–	5.3	–	–	–	–
CCCCOC(=O)Nc1ccc(S(=O)(=O)Nc2cccc([N+](=O)[O-])c2)cc1	–	5.3	–	–	–	–
O=c1cc2oc3cc(O)c(O)cc3c(-c3ccccc3)c-2cc1O	–	6.2	104	–	–	–
CCN1C(=O)Cc2ccccc21	–	6.7	–	–	–	–
CCOC(=O)c1nnn(CC(=O)NC(=O)Nc2cccc(CC)c2)c1C(=O)OCC	–	5.7	–	–	–	–
CC(C)(C)CN1CCNC(=O)C1CC(=O)NC1CCCCCCC1 (stereo unspecified)	–	11.3	–	–	–	–
O=S(=O)(NCCCN1CCOCC1)c1ccc(Cl)cc1	–	–	–	–	·	·
Cc1ccc(C(=O)NCc2ccco2)c(Cl)c1	–	8.7	–	–	–	–

Source: PubChem (The Scripps Research Institute Molecular Screening Center)
